Laboratory results reported in PubChem BioAssay (NCI).
This is part of a sample that, as a whole, favours compounds with a hit. Of some 83,000 tested, about 20% had one in any assay.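 Plates (96-well) were seeded with cells, treated with compound at one concentration, and incubated for 48 hours before percent growth was determined.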 Calls of active or inactive are those of the source. Rule for the calls: active = growth percent below 10; inactive = the rest.

Columns and labels:
Test in all cases: NCI-60 one-dose screen, 48 h (100 = growth as untreated, 0 = no growth, -100 = all killed)
Settings in all cases: 10 µM unless noted
[1] = tested on: DU-145 prostate
[2] = tested on: K-562 leukemia
[3] = tested on: MALME-3M melanoma
[4] = tested on: MDA-MB-231 breast
[5] = tested on: RXF 393 renal
[6] = tested on: SF-268 CNS
[7] = tested on: SF-295 CNS
[8] = tested on: SF-539 CNS
[9] = tested on: UACC-257 melanoma
[10] = tested on: M14 melanoma
[11] = tested on: HCT-15 colon
[12] = tested on: HT29 colon
[13] = tested on: SNB-75 CNS
[14] = tested on: SNB-19 CNS
[15] = tested on: U251 CNS
[16] = tested on: PC-3 prostate
[17] = tested on: SK-MEL-5 melanoma
[18] = tested on: UACC-62 melanoma
[19] = tested on: LOX IMVI melanoma
[20] = tested on: SK-MEL-28 melanoma

Measured: growth

O=c1c2c(c3ccccc3n1-c1ccccc1)NC(=S)NC2c1ccc(Cl)cc1 (centres undefined)
active: [16] -4.33% | [17] 1.08% | [19] 8.65%
inactive: [1] 47.2% | [2] 43.1% | [3] 39.2% | [4] 50.5% | [5] 46.3% | [6] 43.5% | [7] 25.9% | [8] 21.2% | [9] 44.1% | [10] 29.1% | [11] 28.6% | [12] 41.5% | [13] 41% | [14] 39.7% | [15] 32.4% | [18] 22.4% | [20] 48.2%

COC(=O)c1ccc2[nH]c(O)c(C(=Nc3ccc(N(C)C(=O)CN4CCN(C)CC4)cc3)c3ccc(N)cc3)c2c1
inactive: [1] 96.8% | [2] 14% | [3] 83.5% | [4] 87.6% | [5] 56.7% | [6] 62.4% | [7] 99.1% | [8] 50.8% | [9] 125% | [10] 88% | [11] 99.4% | [12] 42.6% | [13] 42.5% | [14] 83.9% | [15] 82.2% | [16] 83.4% | [17] 85.2% | [18] 110% | [19] 74.6% | [20] 87.1%

O=C1/C(=C\c2cn(-c3nc(N4CCOCC4)nc(N4CCOCC4)n3)c3ccccc23)c2ccccc2N1c1c(Cl)cccc1Cl
inactive: [1] 57.1% | [2] 80.6% | [3] 95.6% | [4] 76.9% | [6] 57.8% | [7] 37.6% | [8] 63% | [9] 80.7% | [10] 78.2% | [11] 64.5% | [12] 73.9% | [14] 69.6% | [15] 53.5% | [16] 24.3% | [17] 83% | [18] 46.6% | [19] 69.8% | [20] 77.2%
active: [5] -10.8% | [13] 0.936%

CC(O)c1cc[cH-]c1.[Fe+2].c1cc[cH-]c1 (centres undefined)
inactive: [1] 108% | [2] 102% | [3] 102% | [4] 110% | [5] 95.6% | [6] 108% | [7] 98.8% | [8] 97% | [9] 96.9% | [10] 95.6% | [11] 95.3% | [12] 110% | [13] 92% | [14] 105% | [15] 98.2% | [16] 98.2% | [17] 98.2% | [18] 108% | [19] 126% | [20] 112%

CCCCCCCCCCC1OC(C)CC(C)O1 (centres undefined)
inactive: [1] 104% | [2] 86.5% | [3] 98% | [4] 115% | [5] 103% | [6] 96% | [7] 109% | [8] 103% | [9] 113% | [10] 101% | [11] 102% | [12] 106% | [13] 95.4% | [14] 109% | [15] 105% | [16] 101% | [17] 107% | [18] 107% | [20] 102%

CCOC(=O)c1ccc2n1CCCc1cnc(NC(C)=O)nc1-2
inactive: [1] 111% | [2] 102% | [3] 110% | [4] 106% | [5] 96.6% | [6] 96.2% | [7] 100% | [8] 95.1% | [9] 115% | [10] 99.9% | [11] 107% | [12] 106% | [13] 85.5% | [14] 99.7% | [15] 102% | [16] 93.1% | [17] 100% | [18] 93.9% | [19] 99.7% | [20] 99.2%

CC1=C(C)C(=O)C(C(C)C2=C(C)C(=O)C(C)=C(C)C2=O)=C(C)C1=O
inactive: [1] 92.7% | [2] 37.5% | [3] 119% | [4] 94.2% | [5] 11.3% | [6] 101% | [7] 128% | [8] 81.2% | [9] 92.7% | [10] 108% | [11] 99.7% | [12] 68.7% | [13] 96.6% | [14] 99% | [15] 81% | [16] 52.4% | [17] 75% | [18] 85% | [19] 81% | [20] 117%

CCCC(=O)Nc1ccccc1C(=O)O
inactive: [1] 97.6% | [2] 104% | [3] 106% | [4] 123% | [5] 93.7% | [6] 92.4% | [7] 93.9% | [8] 102% | [9] 85.2% | [10] 98.6% | [11] 95.4% | [12] 96.6% | [13] 89.4% | [14] 106% | [15] 89.7% | [16] 103% | [17] 99% | [18] 105% | [19] 92.5% | [20] 107%
